# PTHR1 ag – qHTS for PTHR1 Agonists: Primary Screen; Parathyroid hormone/parathyroid hormone-related peptide receptor (Homo sapiens), Q03431; HEK293 GP2 PTHR1 cells, GloSensor cAMP luminescence, 1 h; Potency, µM (top dose mostly 115 µM), for inactives: at the highest dose activation, hits mostly activators; actives 0.075% (n = 410,000); AID 743266, 2014; further: potency means the concentration at half of the fitted maximal effect; nearly all actives have a fitted effect of over 55% in size
#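 HEK-293-derived GP2 cells expressing PTHR1 and a GloSensor cAMP reporter, 3,000/well, plated overnight, given luciferin plus IBMX (each 0.5 mM as added) for 1 h at 37 °C, then compound for 1 h at 37 °C. Luminescence was read after 15 min at room temperature.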
# TRHR ag – qHTS for Small Molecule Agonists and Allosteric Enhancers of Human TRH Receptor: Primary Screen for Agonists. actives 0.18% (n = 360,000). TRHR cells, calcium flux fluo-8, FDSS agonist mode. activation, % at 2 µM; in the data active means activation above about 30%; further: 0% is about no effect
# Target sequence (P34981 whole entry, looked up): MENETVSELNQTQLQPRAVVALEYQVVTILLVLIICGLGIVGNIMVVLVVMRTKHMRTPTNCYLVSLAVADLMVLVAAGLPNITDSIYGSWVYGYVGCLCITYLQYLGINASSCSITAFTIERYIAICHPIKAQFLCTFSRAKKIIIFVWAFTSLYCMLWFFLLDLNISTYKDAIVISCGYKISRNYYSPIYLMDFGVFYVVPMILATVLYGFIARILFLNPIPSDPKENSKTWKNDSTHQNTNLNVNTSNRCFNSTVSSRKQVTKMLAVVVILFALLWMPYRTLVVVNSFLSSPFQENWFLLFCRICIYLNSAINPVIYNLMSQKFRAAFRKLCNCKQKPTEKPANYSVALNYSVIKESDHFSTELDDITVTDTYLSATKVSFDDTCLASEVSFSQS
#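 TRHR-expressing cells loaded with fluo-8 calcium dye; 23 nL library compound pin-transferred, kinetic FDSS fluorescence (Ex 480/Em 530) recorded about 180 s for agonist-induced calcium release, before a 10 nM TRH EC20 addition for potentiator mode.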
# TRHR PAM – qHTS for Small Molecule Agonists and Allosteric Enhancers of Human TRH Receptor: Primary Screen for Enhancers; Thyrotropin-releasing hormone receptor (Homo sapiens), P34981; TRHR cells, fluo-8 calcium fluorescence, EC20 TRH enhancement; enhancement, % at 2 µM; actives 0.66% (n = 360,000); AID 493056, 2011; in the data active means enhancement above about 30%; further: 0% is about no effect
#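 TRHR-expressing cells loaded with fluo-8 calcium dye were read kinetically (ex 480/em 530) during compound addition, then stimulated with an EC20 of TRH (10 nM final). Enhancement of the Gq-mediated intracellular calcium response was scored.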
# HEK293 tox – qHTS of GLP-1 Receptor Inverse Agonists: Cytotox Screen; Potency, µM (highest dose often 38.3 µM), for inactives: at the top dose activity change, negative = inhibition, actives largely listed as inhibitors; HEK293 cAMP-luciferase reporter cells, luminescence, 24 h; actives 0.13% (n = 410,000);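 further: loss of luciferase light is scored as toxicity; potency means the concentration at half of the fitted maximal effect; on the % scale 0 is the no-effect control and ±100 the full control effect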
#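 Step one: seed cells (200 cells/uL, DMEM with 10% Nu serum, 1% pen-strep). Step two: 12-hour incubation at 37 deg C. Step three: pin 23 nL compound, incubate 24 hr. Step four: add luciferase reagent, read luminescence 12 min later.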
# GLP-1R agonist – qHTS of GLP-1 Receptor Agonists; Potency, µM (series often up to 45.6 µM), for inactives: at the highest dose activation, hits mostly activators; actives 0.007% (n = 380,000); HEK293 GLP-1R CRE-luciferase, luminescence, 4-6 h; cells express a hypersensitive GLP-1R form; further: potency means the concentration at half of the fitted maximal effect; % of control where 0% means no effect
# GLP-1R inv ag – qHTS of GLP-1 Receptor Inverse Agonists (Inhibition Mode). Glucagon-like peptide 1 receptor (Homo sapiens), P43220. HEK293 GLP-1R CRE-luciferase, luminescence, 24 h; GLP-1R form is constitutively active. Potency, µM (highest dose often 38.3 µM), without a hit: top-dose activity change, negative = inhibition, usual class: inhibitors. actives 1.6% (n = 410,000); further: potency means the concentration at half of the fitted maximal effect; on the % scale 0 is the no-effect control and ±100 the full control effect; nearly all actives have a fitted effect of over 55% in size
#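 Constitutively active GLP-1R drives a cAMP-responsive luciferase in stably transfected HEK293 cells; test compounds are added after overnight (12 h) attachment and left 24 hr, and signal loss in luminescence marks inhibition.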
# * = called active by the depositor; i = inactive; ? = inconclusive; / = no result given; [ ] = remark or other dose. Most compounds without a hit are left out; they make up all but 2.4% or so of the library. Unless noted, the call rests on the fitted dose curve; in most records, active means well fitted curve in the direction sought with a large enough effect; inconclusive means small, poorly fitted or top-dose-only effect, or another doubt; inactive means no such curve, though single readings can be large; an effect the other way counts as inactive or inconclusive.
SMILES,PTHR1 ag,TRHR ag,TRHR PAM,HEK293 tox,GLP-1R agonist,GLP-1R inv ag
COc1ccc(OC)c(NC(=O)c2ccc3nc(-c4ccccc4)c(-c4ccccc4)nc3c2)c1,/,0,-4,/,/,/
COc1ccc(C(=O)NCc2nnc(SCC(=O)NCCc3ccccc3)o2)cc1,-12%,0,36*,-4%,-5%,8%
COc1ccccc1/C=N\Nc1cn[nH]c(=O)c1Cl,i,1,-7,8%,9%,113%
Cc1ccc(Cl)cc1N1CCN(C(=O)c2ccc(CS(=O)Cc3ccc(Cl)cc3)o2)CC1 (stereo not given),-27%,0,3,-17%,-5%,8.9µM*
CC(OC(=O)c1cccs1)C(=O)NCCc1ccccc1 (stereo not given),-2%,-1,-3,-5%,1%,8%
COc1cc(OC)cc(C(=O)Nc2ccc(S(=O)(=O)N3CCCCC3c3cccnc3)cc2)c1 (stereo not given),-36%,0,2,?,/,7.1µM*
COc1ccc(OCC(O)CN2CCN(c3ccc(Cl)cc3)CC2)cc1 (stereo not given),-25%,1,-5,-1%,-9%,?
CCOCC(=O)Nc1ccccc1C(=O)OCC,i,-1,-2,16%,0%,1%
Cc1cc(N2CCCC2)nc2ccc(NC(=S)NCCCN3CCC(C)CC3)cc12,i,0,2,?,-2%,5µM*
COc1cccc(NC(=O)Nc2cc(-c3cn4cccnc4n3)ccc2OC)c1,-2%,0,34*,-10%,7%,-21%
CC1=Nc2cc(C(=O)NCCc3ccc(Cl)cc3)ccc2Sc2c(C)ccc(C)c21,i,1,6,?,13%,2.8µM*
CN1CCN(C(=O)CCCN2C(=O)/C(=C/c3cccc(Br)c3)SC2=S)CC1,-8%,1,6,?,-6%,10µM*
Cc1ccc(-c2c3c(=O)n(C)c(=O)n(C)c3c3n2-c2ccccc2NC3c2ccc(C)cc2O)cc1 (stereo not given),-20%,-1,5,-14%,/,10µM*
COC(=O)c1c(C)[nH]c(C=Nc2ccc(OC)cc2)c1C,i,0,38*,-7%,29%,1%
Cc1ccccc1NS(=O)(=O)c1cc(C(=O)NCCC2=CCCCC2)ccc1C,-25%[57.5 µM],0,-1,?,4%,11µM*
Cc1cccc(CN2CCc3c([nH]c4ccccc34)C2CC(C)C)n1 (stereo not given),-17%,0,6,1%,2%,11µM*
COc1cccc(NC(=O)CN(C)C(=O)c2ccccc2OCc2c(C)noc2C)c1,-67%,-1,-5,-9%,8%,1%
C[C@H]1CN(S(=O)(=O)c2ccc3c(c2)OCCO3)CCN1S(=O)(=O)c1c(F)cccc1F,-26%,-1,39*,/,1%,/
COc1ccc(N2C(=O)CC(NCc3ccncc3)C2=O)cc1 (stereo not given),20%[57.5 µM],-1,-4,-13%,-11%,-3%
COc1cccc(/C=C(\C#N)c2nc3ccc(C)cc3[nH]2)c1,-3%,-1,-3,57%,/,?
O=C(COc1ccccc1Cl)Nc1ccc(C(=O)O)cc1NC(=O)COc1ccccc1Cl,-44%,0,3,3%,0%,7%
COc1ccccc1NC(=O)c1cc(S(=O)(=O)N(C)C2CCCCC2)ccc1F,-18%,0,2,-3%,/,?
CC1(C)Cc2ccccc2-c2nnnn21,i,0,2,9%,0%,9%
O=C(Nc1ccc(Cn2cccn2)cc1)c1ccc(COc2cccc(Br)c2)cc1,-47%[57.5 µM],2,0,-3%,1%,5µM*
CCC/C(=C1/c2ccccc2C(=O)N1c1ccccc1)c1ccc2c(c1)OCCO2,i,0,-2,-10%,8%,?
SMILES,PTHR1 ag,TRHR ag,TRHR PAM,HEK293 tox,GLP-1R agonist,GLP-1R inv ag
COc1cc(C2Oc3ccccc3C=C2[N+](=O)[O-])cc(OC)c1OC (stereo not given),-64%,1,-1,-21%,-17%,11µM*
CCc1c(C)c2cc(Cl)c(O)c(CN(CC)CC)c2oc1=O,-17%[57.5 µM],0,38*,i,-13%,9%
Cc1cc(C)cc(OCC(=O)OCC(=O)N2CCc3ccccc32)c1,-14%,0,1,0%,-5%,-3%
COc1cccc(CNC(=O)c2ccc(C)c(NC3=NC4CS(=O)(=O)CC4S3)c2)c1 (stereo not given),-12%,0,1,4%,-7%,3%
COC(=O)C1CCN(C(c2cc(OC)c(OC)c(OC)c2)c2sc3nc(C)nn3c2O)CC1 (stereo not given),-16%,0,31*,-10%,-1%,4%
Cc1ccc(OCC(=O)Nc2ccc(S(=O)(=O)N(C)C3CCN(C)CC3)cc2)c(C)c1,i,1,-2,-16%,12%,2.2µM*
CCOc1ccc(-c2ccc(SCC(=O)Nc3nnc(CC)s3)nn2)cc1,-51%,-1,20,-1%,7%,14%
O=C(Cc1ccccc1)NNC(=O)Nc1cccc(Cl)c1,i,0,-4,2%,-9%,?
O=C(O)c1ccc(S(=O)(=O)NN=Cc2c[nH]c3ccccc23)cc1,-4%,/,/,-1%,-6%,1%
CC(NC(=O)c1ccc(-c2ccccc2)cc1)C(c1ccccc1)N1CCOCC1 (stereo not given),-9%,1,-4,-16%,7%,2µM*
Cc1ccc(-c2nnc(SCC(=O)NC(C)(C)C)nc2-c2ccc(C)cc2)cc1,-11%,0,-3,0%,/,11µM*
CC1OC(O[C@H]2CC[C@]3(C)C4C=C[C@]56OC[C@@]7(CC[C@@H](C)[C@H](C)C75)[C@H](O)C[C@@]6(C)[C@]4(C)CC[C@H]3C2(C)C)C(OC2OC(CO)C(O)C(O)C2OC2OCC(O)C(O)C2O)C(O)C1O (stereo not given in full),/,48*,-22,/,/,/
COc1ccc(/C=N/NC(=O)CCCOc2ccc(Cl)cc2Cl)cc1[N+](=O)[O-],-6%,0,-4,-3%,?,8%
COc1cc(C(=O)Nc2ccc(-c3cc(C(F)(F)F)nn3-c3ccccc3)cc2)cc(OC)c1OC,i,2,-1,-6%,/,7.9µM*
CCNc1ccc(Br)cc(C(=O)/C=C/c2ccc3c(c2)OCO3)c1=O,-44%[57.5 µM],1,-3,11%,4%,24%
COc1ccc(/C=C(/NC(=O)c2ccco2)C(=O)NCc2ccco2)cc1,i,/,/,19%,-2%,7%

# Source: PubChem BioAssay (National Center for Advancing Translational Sciences (NCATS))
